PubChem BioAssay (Tox21)
Results filed as inconclusive are left out. The source made the active and inactive calls. Unless noted, calls come from the whole dose curve; as a rule, active = well fitted curve in the direction sought with a large enough effect in the repeat runs; inconclusive = weak or mixed curves; inactive = no such curve, though single readings can be large; an effect the other way counts as inactive or inconclusive.

Experiments:
[1] = qHTS assay to identify small molecule antagonists of the estrogen related receptor signaling pathway with the pleiotropic PPARgamma coactivator (PGC) cell viability counter screen (AID 1224822); conditions: ERR/PGC reporter cell line viability counter screen; series mostly up to 46.1 µM
Procedure, shortened: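 PGC/ERR cells were seeded at 2,000 cells/well, rested 6 h at 37 C/5% CO2, then given compounds in DMSO by pin tool and incubated 17.5 h at 37 C. Viability came from CellTiter-Fluor fluorescence after 30 min.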

[2] = qHTS assay to identify small molecule antagonists of the estrogen related receptor (ERR) signaling pathway from Tox21 library - cell viability counter screen (AID 1224834); conditions: ERR reporter cells viability, CellTiter-Fluor, 17.5 h; series mostly up to 92.4 µM; note: nearly all actives have a fitted effect of over 30% in size; note: potency is the fitted concentration of half-maximal effect
Procedure, shortened: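 ERR reporter cells were plated 6 h before compound addition, then exposed to test compounds in DMSO for 17.5 h at 37 C. Viability was read as CellTiter-Fluor fluorescence after a 30-minute incubation at 37 C.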

[3] = qHTS assay to identify small molecule agonists of the constitutive androstane receptor (CAR) signaling pathway - cell viability counter screen (AID 1224836); conditions: HepG2-CYP2B6-hCAR viability, CellTiter-Fluor, 23 h, PK11195 added to every well; series mostly up to 92.4 µM; note: nearly all actives have a fitted effect of over 45% in size
Procedure, shortened: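 Compound titrations (15 concentrations) went onto HepG2-CYP2B6-hCAR cells 4 h after seeding, alongside PK11195 at a final 0.75 uM; a 23 h, 37 C/5% CO2 incubation preceded CellTiter-Fluor viability measurement.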

[4] = qHTS assay to identify small molecule antagonists of the constitutive androstane receptor (CAR) signaling pathway - cell viability counter screen (AID 1224837); conditions: HepG2-CYP2B6-hCAR viability, CellTiter-Fluor, 23 h, co-treated with 50 nM CITCO; series mostly up to 92.4 µM; note: nearly all actives have a fitted effect of over 45% in size
Procedure, shortened: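 HepG2 cells stably expressing hCAR and a CYP2B6-2.2kb reporter were plated and pre-incubated 4 hr at 37 C/5% CO2, then given compounds at 15 concentrations plus 50 nM CITCO (final). After 23 hr, viability was read by CellTiter-Fluor fluorescence.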

[5] = qHTS assay to identify small molecule antagonists of the estrogen related receptor signaling pathway with the pleiotropic PPARgamma coactivator (PGC) from Tox21 10K library - cell viability counter screen (AID 1224840; active = well fitted cell-killing curve with a large enough effect in the repeat runs, not every such curve was filed as active; note: nearly all actives have a fitted effect of over 40% in size; note: potency is the fitted concentration of half-maximal effect); conditions: PGC/ERR reporter cells viability, CellTiter-Fluor, 17.5 h; series mostly up to 92.4 µM
Procedure, shortened: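 PGC/ERR cells were seeded at 2,000 cells/well and left 6 hours at 37 C/5% CO2 before pin-tool addition of compounds in DMSO. After 17.5 hours at 37 C, CellTiter-Fluor was added and fluorescence read 30 minutes later.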

[6] = molecular target: Thyrotropin receptor (Homo sapiens) (UniProt P16473); assay: qHTS assay to identify small molecule agonists of the thyroid stimulating hormone receptor (TSHR) signaling pathway (AID 1224843; calls by dose curve; note: nearly all actives have a fitted effect of over 45% in size); conditions: TSHR-HEK293 cells, cAMP HTRF, agonist mode, 30 min; series mostly up to 92.4 µM
Procedure, shortened: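 Screening of the Tox21 10K collection used HEK293 cells engineered with TSHR at 800 cells per well. After a 30-min room-temperature compound exposure, HTRF cAMP reagents were added and fluorescence recorded 1 h later.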

[7] = qHTS assay to identify small molecule agonists of H2AX (AID 1224845; active = well fitted activation curve with a large enough effect in the signal ratio in the repeat runs, not every such curve was filed as active; the % refers to the signal ratio); conditions: CHO-K1 phospho-H2AX Ser139 HTRF, 3 h; series mostly up to 154 µM
Procedure, shortened: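 Phospho-H2AX Ser139 measured by HTRF (ex 320 nm; em 665 and 620 nm) after 24 hr antibody incubation. Compounds, 15 concentrations, 0.76% DMSO, were applied to CHO-K1 cells for 3hr at 37C before lysis.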

[8] = qHTS assay to identify small molecule agonists of the hypoxia (HIF-1) signaling pathway (AID 1224846; active = well fitted activation curve with a large enough effect in the signal ratio in the repeat runs, not every such curve was filed as active; the % refers to the signal ratio); conditions: HRE-bla ME-180 cells, beta-lactamase ratio, 17 h; series mostly up to 76.8 µM
Procedure, shortened: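 HRE-bla ME-180 cells (beta-lactamase reporter under hypoxia response element) were plated at 2,000 cells/well in medium with 0.5% dialyzed FBS, rested 5 hrs, then given compounds in DMSO for 17 hrs at 37C, 5% CO2. Reporter induction was read with CCF4-AM FRET substrate.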

[9] = qHTS assay to identify small molecule agonists of the estrogen related receptor (ERR) signaling pathway (AID 1224820); conditions: ERR reporter cell line, luciferase agonist mode; series mostly up to 46.1 µM
Procedure, shortened: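 Cells: ERR line from NTP, 2,000/well. Pre-incubation 6 h, 37 C/5% CO2. Compound (DMSO) pin transfer, 18 h 37 C. One-Glo, 30 min RT, luminescence.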

[10] = qHTS assay to identify small molecule agonists of the estrogen related receptor signaling pathway with the pleiotropic PPARgamma coactivator (PGC) (AID 1224823); conditions: ERR/PGC reporter cell line, luciferase agonist mode; series mostly up to 46.1 µM
Procedure, shortened: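 Steps: plate PGC/ERR cells at 2,000 cells/well; incubate 6 h, 37 C/5% CO2; pin-transfer compounds (DMSO); incubate 18 h, 37 C; add One-Glo; 30 min RT; read luminescence.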

[11] = system: estrogen-related receptor alpha (ERRalpha) with PGC-1alpha coactivator, human; assay: qHTS assay to identify small molecule antagonists of the estrogen related receptor signaling pathway with the pleiotropic PPARgamma coactivator (PGC) (AID 1224821; calls by dose curve;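 note: lower luminescence signal means antagonism of PGC/ERR signalling; nearly all actives have a fitted effect of over 50% in size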); conditions: ERR/PGC reporter cell line, luciferase, antagonist mode; series mostly up to 46.1 µM
Procedure, shortened: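 Luminescent read-out (One-Glo, 30 min at room temperature) following 18 h treatment of PGC/ERR cells at 37 C with compounds delivered in DMSO. Cells had settled 6 h at 37 C/5% CO2 before dosing.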

[12] = molecular target: Luciferin 4-monooxygenase (Photinus pyralis) (UniProt P08659); assay: qHTS assay to identify small molecule inhibitors of firefly luciferase (AID 1224835); note: nearly all actives have a fitted effect of over 25% in size; conditions: purified P. pyralis luciferase, luminescence inhibition; series mostly up to 115 µM
Procedure, shortened: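 Inhibition of purified Photinus luciferase is measured by luminescence. Substrate levels (D-luciferin, ATP) sit at their KM values. Each compound is tested in a concentration series.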

[13] = molecular target: Nuclear receptor subfamily 1 group I member 3 (Homo sapiens) (UniProt Q14994); assay: qHTS assay to identify small molecule antagonists of the constitutive androstane receptor (CAR) signaling pathway (AID 1224838); conditions: HepG2-CYP2B6-hCAR luciferase, CITCO-stimulated, 24 h; series mostly up to 92.4 µM; note: nearly all actives have a fitted effect of over 40% in size
Procedure, shortened: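 HepG2 cells stably co-transfected with hCAR and a CYP2B6-2.2kb luciferase reporter were seeded 4 h before compound addition at 15 concentrations. Cells were stimulated with 50 nM CITCO (final) for 24 h at 37 C; luciferase luminescence was then read.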

[14] = molecular target: Nuclear receptor subfamily 1 group I member 3 (Homo sapiens) (UniProt Q14994); assay: qHTS assay to identify small molecule agonists of the constitutive androstane receptor (CAR) signaling pathway (AID 1224839); conditions: HepG2 hCAR CYP2B6-luciferase, agonist mode, 24 h; series mostly up to 92.4 µM; note: nearly all actives have a fitted effect of over 15% in size; note: potency is the fitted concentration of half-maximal effect;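 for activation: HepG2 cells stably carrying human CAR and a CYP2B6 luciferase reporter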
Procedure, shortened: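 In this screen, CAR-driven CYP2B6 promoter activity is measured by luminescence in HepG2-CYP2B6-hCAR cells after 24 h with test compounds and 0.75 uM PK11195 (final concentration).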

[15] = qHTS assay to identify small molecule antagonists of the estrogen related receptor signaling pathway with the pleiotropic PPARgamma coactivator (PGC) from Tox21 10K library (AID 1224841; call rule not given here; note: actives are mostly falling curves and most rising ones were filed inactive; nearly all actives have a fitted effect of over 50% in size; note: potency is the fitted concentration of half-maximal effect); conditions: PGC/ERR reporter cell line, ONE-Glo luciferase, 18 h; series mostly up to 92.4 µM
Procedure, shortened: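 PGC/ERR reporter cells were seeded at 2,000 cells/well and held 6 hours at 37 C/5% CO2 before pin-tool addition of compounds in DMSO. After 18 hours at 37 C, One-Glo was added and luminescence read after 30 minutes at room temperature.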

[16] = qHTS assay to identify small molecule agonists of the estrogen related receptor signaling pathway with the pleiotropic PPARgamma coactivator (PGC) from Tox21 10K library (AID 1224842); conditions: PGC/ERR reporter cell line, luciferase ONE-Glo, 18 h; series mostly up to 92.4 µM; note: nearly all actives have a fitted effect of over 15% in size
Procedure, shortened: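 Luminescence from One-Glo (30 min, room temperature) measured after PGC/ERR cells had 18 h at 37 C with pinned compound (23 nL in DMSO). Cells had been seeded at 2,000 per well and pre-incubated 6 h.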

[17] = qHTS assay to identify small molecule agonists of the hypoxia (HIF-1) signaling pathway - cell viability counter screen (AID 1224844; calls by dose curve; note: nearly all actives have a fitted effect of over 50% in size); conditions: HRE-bla ME-180 viability, CellTiter-Glo luminescence, 17 h; series mostly up to 76.8 µM
Procedure, shortened: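 HRE-bla ME-180 cells in medium with 0.5% dialyzed FBS were preincubated 5 hrs at 37C, exposed to compounds for 17 hrs, then viability was read as CellTiter-Glo luminescence after 30 min at room temperature, in the reporter wells.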

Measured: Potency

Sequence of Luciferin 4-monooxygenase (Photinus pyralis) (P08659 whole entry, looked up): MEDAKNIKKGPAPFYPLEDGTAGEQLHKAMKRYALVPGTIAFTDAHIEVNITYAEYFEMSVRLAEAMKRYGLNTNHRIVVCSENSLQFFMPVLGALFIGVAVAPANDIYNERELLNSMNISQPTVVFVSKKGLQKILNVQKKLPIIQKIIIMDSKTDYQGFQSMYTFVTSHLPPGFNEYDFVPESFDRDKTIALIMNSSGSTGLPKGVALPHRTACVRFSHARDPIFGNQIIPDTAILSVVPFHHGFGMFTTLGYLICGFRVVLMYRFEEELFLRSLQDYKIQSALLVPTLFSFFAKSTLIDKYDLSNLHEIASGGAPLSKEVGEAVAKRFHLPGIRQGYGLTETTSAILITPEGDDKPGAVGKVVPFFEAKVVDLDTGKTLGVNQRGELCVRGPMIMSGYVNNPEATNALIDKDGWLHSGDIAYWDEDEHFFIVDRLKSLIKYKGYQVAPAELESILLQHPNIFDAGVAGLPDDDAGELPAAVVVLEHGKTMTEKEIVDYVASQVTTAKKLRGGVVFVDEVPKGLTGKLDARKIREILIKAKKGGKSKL
Sequence of Thyrotropin receptor (Homo sapiens) (P16473 whole entry, looked up): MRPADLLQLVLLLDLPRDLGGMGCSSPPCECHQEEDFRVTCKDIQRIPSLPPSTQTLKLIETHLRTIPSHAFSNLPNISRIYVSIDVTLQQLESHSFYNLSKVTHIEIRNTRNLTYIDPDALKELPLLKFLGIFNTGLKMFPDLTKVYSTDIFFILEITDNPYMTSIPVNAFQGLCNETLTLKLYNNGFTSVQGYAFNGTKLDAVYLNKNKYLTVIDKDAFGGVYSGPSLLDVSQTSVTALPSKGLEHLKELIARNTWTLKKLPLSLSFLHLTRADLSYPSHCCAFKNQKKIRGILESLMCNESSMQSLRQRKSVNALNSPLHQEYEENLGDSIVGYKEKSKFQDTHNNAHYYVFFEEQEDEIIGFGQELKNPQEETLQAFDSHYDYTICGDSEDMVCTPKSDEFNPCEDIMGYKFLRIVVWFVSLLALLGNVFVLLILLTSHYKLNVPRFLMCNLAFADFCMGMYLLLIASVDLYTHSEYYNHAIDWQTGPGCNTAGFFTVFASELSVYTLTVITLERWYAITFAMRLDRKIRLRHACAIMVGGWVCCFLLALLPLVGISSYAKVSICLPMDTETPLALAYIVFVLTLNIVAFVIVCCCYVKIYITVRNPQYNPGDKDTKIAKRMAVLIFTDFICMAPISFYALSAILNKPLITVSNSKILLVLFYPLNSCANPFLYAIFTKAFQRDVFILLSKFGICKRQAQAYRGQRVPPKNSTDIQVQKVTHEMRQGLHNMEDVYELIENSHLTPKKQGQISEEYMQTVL
Sequence of Nuclear receptor subfamily 1 group I member 3 (Homo sapiens) (Q14994 whole entry, looked up): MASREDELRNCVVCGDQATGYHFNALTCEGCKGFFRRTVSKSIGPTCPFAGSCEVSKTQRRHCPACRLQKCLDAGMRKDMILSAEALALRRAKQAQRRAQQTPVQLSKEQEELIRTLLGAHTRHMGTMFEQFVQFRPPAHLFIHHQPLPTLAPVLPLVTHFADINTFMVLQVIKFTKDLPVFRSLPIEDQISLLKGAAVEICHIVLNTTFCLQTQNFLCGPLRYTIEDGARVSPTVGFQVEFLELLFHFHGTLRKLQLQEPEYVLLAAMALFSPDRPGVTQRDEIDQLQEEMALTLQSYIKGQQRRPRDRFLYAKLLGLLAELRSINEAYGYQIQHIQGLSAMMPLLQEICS

C/C(=C\c1ccc(C(=O)O)cc1)c1ccc2c(c1)C(C)(C)CCC2(C)C
inactive: [1] | [2] | [3] | [4] | [5] | [6] | [7] | [8]

CC1CC2C3CCC4=CC(=O)C=C[C@]4(C)[C@@]3(F)[C@@H](O)C[C@]2(C)[C@@]1(O)C(=O)CO (some centres undefined)
inactive: [1]

C=CCN1CCc2c(cc(O)c(O)c2Br)[C@@H](c2ccccc2)C1
inactive: [9] | [1] | [10]

O=C1NC(=O)c2c1c(-c1ccccc1)cc1[nH]c3ccc(O)cc3c21
inactive: [9] | [11] | [10]

O=C(CCCCCN1CCN(c2ccccc2-c2ccccc2)CC1)NC1CCCc2ccccc21 (centres undefined)
inactive: [9] | [10]

Clc1ccc2c(c1)N=C(N1CCNCC1)c1ccccc1N2
inactive: [9] | [11] | [10]

C/C=C/C(=O)C1=C(C)C=CCC1(C)C
not listed: [1] | [9] | [10] | [11]
inactive: all other assays above

O=C1c2ccccc2C(=O)c2c(Cl)cccc21
inactive: [2] | [12] | [3] | [4] | [13] | [5] | [15] | [6]
active: [14] 28.9 µM

Cc1cccc(C2CN(C)CCc3c2cc(O)c(O)c3Cl)c1 (centres undefined)
inactive: [9] | [11] | [10]

Cc1ccccc1/C=C/C1=NCCN1
inactive: [9] | [10]

O=[N+]([O-])c1ccc(O)c2ncccc12
inactive: [12] | [3] | [4] | [13] | [16] | [6] | [17]
active: [2] 11.9 µM | [14] 11.9 µM | [5] 10.6 µM | [15] 5.31 µM

Oc1ccc(/C=C/c2ccc(/C=C/c3ccc(O)cc3)c(Br)c2)cc1
inactive: [9] | [11] | [10]

Nc1cc([N+](=O)[O-])ccc1Cl
not listed: [1] | [8] | [9] | [10] | [11]
inactive: all other assays above

C=C1CC[C@H]2O[C@]2(C)CC[C@@H]2[C@@H]1CC2(C)C
not listed: [1] | [9] | [10] | [11]
inactive: all other assays above

O=C1CCC(=O)N1
inactive: [2] | [12] | [3] | [5] | [15] | [16] | [6] | [17] | [7]

CC1(C)[C@H](C(=O)OCc2cccc(Oc3ccccc3)c2)[C@@H]1C=C(Cl)Cl
inactive: [2] | [12] | [3] | [4] | [14] | [5] | [6] | [17] | [7]
